Source: the supplement of paper PMC3334620
In all, about 33,000 sequences were measured (“E-score (-0.5 to 0.5)”: median about -0.012, highest 2% from about 0.27 on). This is one part of a sample in which the highest values are shown more often than they occur.

Target: T1, Vhr1 (UniProt P40522)
T1 sequence: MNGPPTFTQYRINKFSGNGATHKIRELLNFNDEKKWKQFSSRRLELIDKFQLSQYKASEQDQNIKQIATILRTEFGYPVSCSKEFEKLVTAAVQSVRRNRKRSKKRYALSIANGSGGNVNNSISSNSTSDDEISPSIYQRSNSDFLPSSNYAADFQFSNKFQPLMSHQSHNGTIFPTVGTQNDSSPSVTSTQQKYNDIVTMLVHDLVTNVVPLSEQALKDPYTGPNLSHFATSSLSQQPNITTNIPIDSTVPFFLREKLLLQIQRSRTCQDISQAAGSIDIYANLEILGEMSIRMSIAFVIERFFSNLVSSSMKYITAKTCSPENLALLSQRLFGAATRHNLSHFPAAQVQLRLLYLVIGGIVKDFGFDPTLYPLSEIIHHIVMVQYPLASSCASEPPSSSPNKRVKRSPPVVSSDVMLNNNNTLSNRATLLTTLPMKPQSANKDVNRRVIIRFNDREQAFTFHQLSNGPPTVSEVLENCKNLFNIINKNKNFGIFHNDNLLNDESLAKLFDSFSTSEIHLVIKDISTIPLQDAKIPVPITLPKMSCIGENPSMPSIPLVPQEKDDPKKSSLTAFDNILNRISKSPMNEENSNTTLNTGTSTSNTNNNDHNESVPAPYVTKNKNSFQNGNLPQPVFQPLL
Experiment: PBM E-score (8-mer binding enrichment) (E-score (-0.5 to 0.5)); higher = stronger / more preferred TF binding
Details: protein concentration: 200 nM; construct: GST-full length
Summary of the method: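 Each ungapped eight-base word and its reverse complement, pooled, received an E-score from the Universal PBM Analysis Suite. Underlying scans, normalised with masliner, recorded fluorescent anti-GST bound to GST-tagged yeast transcription factors. These were applied at about 100-200 nM to universal all-10-mer Agilent arrays double-stranded by primer extension.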

Row | Sequence | PBM E-score
1 | CGATGGGC | 0.297
2 | GAGGTTGC | -0.0739
3 | CAACTTGG | 0.0538
4 | GCATTCCA | -0.177
5 | AACTCGCA | -0.0141
6 | GCCCCCCA | -0.244
7 | ACATTGAC | 0.0886
8 | AACCAGAC | -0.00075
9 | AATGCTAT | -0.0368
10 | CTGATTTA | 0.00054
11 | GGCAGTGA | 0.0755
12 | CGAGCGAG | 0.262
13 | ACAAGTGA | -0.154
14 | ATCATGAG | 0.235
15 | ACTGATAG | 0.167
16 | GTGGTTCA | 0.254
17 | CCATCTGC | 0.0983
18 | GCACTGCC | -0.039
19 | GCGACTAA | 0.316
20 | CGGGAGTA | 0.00502
21 | TCGCGCAA | 0.0709
22 | GACCCGCC | 0.322
23 | CAGCAGCG | -0.0154
24 | ACGACTTG | -0.0454
25 | ACAGCACG | 0.118
26 | AGTCGGTA | -0.0272

Row | Sequence | PBM E-score
27 | AGAGTCCG | -0.0962
28 | CGGTCACC | 0.0171
29 | CACCCACC | 0.317
30 | CATGAGCC | 0.159
31 | ATCACTGA | 0.136
32 | GGCTAACA | -0.0545
33 | GAGTCGAC | 0.294
34 | CACAGACA | 0.0563
35 | AATCACCA | 0.33
36 | GCTTAAAA | -0.0463
37 | ATAGTTGA | 0.0409
38 | AAGAATAC | 0.0498
39 | CCATATCA | 0.0898
40 | ATGAGTCC | 0.389
41 | AGCGGCTC | -0.0971
42 | CCCGCGGC | 0.272
43 | CAGTCAAC | 0.216
44 | GACTACTC | 0.31
45 | TCCGACAA | -0.0624
46 | AGTAGTAG | 0.0116
47 | CCTTGCGA | -0.0209
48 | GGAAGTCA | 0.282
49 | GCTCATAC | -0.135
50 | CAGGACAC | 0.135
51 | CCGGTAGC | -0.00183
52 | CGACTCCC | 0.321

Row | Sequence | PBM E-score
53 | CGGAGGAC | 0.00537
54 | CATATCGA | 0.292
55 | CAGTGTGA | 0.285
56 | GGTGATGA | 0.233
57 | GCATAACA | -0.116
58 | AGTAGTAA | 0.0586
59 | CACAATGC | 0.132
60 | AGATCCCT | -0.142
61 | CCCCACTC | 0.128
62 | CGCGGCTC | 0.278
63 | ATGACTGC | 0.41
64 | ATGAAGCG | -0.136
65 | ATACTGTG | 0.0981
66 | TCATATGA | 0.381
67 | GTATAGAC | 0.145
68 | CCTAGTCC | -0.0886
69 | ACCCGCGC | 0.342
70 | ACACTTAG | 0.00688
71 | CCGTTACG | -0.0486
72 | AACTCAGC | -0.023
73 | AACGGTCC | -0.263
74 | ACTTCTGG | -0.04
75 | AGGAGTAA | 0.0927
76 | GAGTCGCA | 0.391
77 | AACTATAC | 0.114
78 | ATAGGAGA | -0.00333

Row | Sequence | PBM E-score
79 | AGGTGGAA | 0.0199
80 | GGTCTGAC | 0.226
81 | AGGACGCG | -0.226
82 | CAGTCGGC | 0.0497
83 | AATGACTC | 0.463
84 | GAACGATA | -0.0543
85 | CCCGCCCG | 0.259
86 | ACACAGCT | 0.127
87 | ACTGAGCC | 0.219
88 | ATGAGTAG | 0.189
89 | CCTAGTCG | 0.0391
90 | GATTCTCA | 0.078
91 | GATACACC | 0.197
92 | CACGACTC | 0.378
93 | ATCAGGTA | 0.193
94 | GTGACTGA | 0.384
95 | TGATAGCA | 0.194
96 | AAGACTCA | 0.317
97 | AATCGTGT | 0.0868
98 | CACGGCGG | 0.102
99 | ATCTGATA | 0.0202
100 | CCAGCTGC | -0.105
101 | CGACTCTC | 0.278
102 | CTCCCCCC | -0.0954
103 | AACTCACC | 0.224
104 | CTTTATCA | -0.157

Row | Sequence | PBM E-score
105 | ACTCGCTG | 0.0751
106 | GGGATGAC | 0.323
107 | AAGCTCCG | -0.173
108 | CAGCGAGC | 0.135
109 | CTCCTCTA | -0.189
110 | ATCAGAAC | 0.0119
111 | ATCCCCAC | 0.122
112 | GAGTATGA | 0.228
113 | TGTACACA | 0.0228
114 | AGGAGTTG | -0.00747
115 | CACGACTG | 0.178
116 | ATAATACA | 0.277
117 | ATCTGTTA | -0.0428
118 | AGAAAATG | -0.163
119 | CATGGGAC | 0.02
120 | CACACAAA | 0.124
121 | GTGGCTCA | 0.277
122 | ATATGGAA | 0.178
123 | ACTCACGA | 0.243
124 | AGCACCAG | -0.0111
125 | AGTTTATG | -0.0791
126 | CCTCGCGC | -0.0292
127 | CTGGGCTC | -0.135
128 | GCACCCCA | 0.151
129 | AACAGACC | 0.0701
130 | CTCACTGC | -0.102

Row | Sequence | PBM E-score
131 | AGGCAAAG | -0.192
132 | GAGTCGTA | 0.405
133 | ACACGGAT | 0.287
134 | GACGTTAC | -0.062
135 | AGACATAT | 0.16
136 | AGTGGGAC | 0.0716
137 | ACAGTTCA | 0.0273
138 | GAATCAAC | 0.247
139 | ATGCAGTC | 0.184
140 | CTGTGTGA | 0.306
141 | CGGTCGAC | 0.0782
142 | CGTAGTCA | 0.372
143 | ACGAATCT | -0.0246
144 | CCCAGCAG | 0.0474
145 | GGTGACCA | -0.0328
146 | CAAGTTCC | -0.216
147 | GACATCAC | 0.0237
148 | TAGTGTGA | 0.088
149 | CACTGCGG | 0.213
150 | CACCTTAA | -0.0968
151 | ACCTTGAT | 0.0042
152 | AACCCATT | 0.0791
153 | CTTACTCC | 0.0868
154 | GAAGATAC | 0.00993
155 | TAGTCGAA | 0.0212
156 | TAGTTAAA | 0.0419

Row | Sequence | PBM E-score
157 | ACTGAGTG | 0.0665
158 | ATTCTATC | -0.154
159 | GTTTGAAA | -0.0935
160 | CGCGCGCG | 0.286
161 | ACTCGCGG | 0.209
162 | GACTCAAC | 0.42
163 | CGAGTCCA | -0.0942
164 | GGAACCAA | 0.171
165 | ATTACTCA | 0.29
166 | AAGTCACG | 0.336
167 | ACTGGGTA | -0.00457
168 | AGTCATGC | 0.443
169 | GTGGAGAA | -0.13
170 | ATACTGCA | 0.234
171 | GCTGATGA | 0.185
172 | CCTAGTCA | 0.309
173 | AGACTCCC | -0.00382
174 | TCTCCACA | -0.0495
175 | ACTCACCA | 0.378
176 | AGTGAGTA | 0.192
177 | CACTCATC | 0.137
